Source: PubChem BioAssay (NCATS)
Inconclusive results are not listed. A call without a number means that no potency is given here. Calls of active or inactive are those of the source. Calls follow the shape of the dose curve; as a rule, active = well fitted curve in the direction sought with a large enough effect; inconclusive = small, poorly fitted or top-dose-only effect, or another doubt; inactive = no such curve, though single readings can be large; an effect the other way counts as inactive or inconclusive.

Tests used:
MCC-13 = assay: qHTS assay to identify novel small-molecules to repurpose for Merkel cell carcinoma treatment (AID 1296009); conditions: MCC and control cell lines, CellTiter-Glo viability, 72 h; series mostly up to 46 µM; also: nearly all actives have a fitted effect of over 60% in size
Procedure, shortened: (§1)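 Cell viability, measured as CellTiter-Glo luminescence, was normalized between DMSO and no-cell wells. The cells had been exposed to 8- or 11-point compound dilutions for 72 hr at 37 degree celsius.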

MCC-26 = assay: as above; conditions: MCC and control cell lines, CellTiter-Glo viability, 72 h; series mostly up to 46 µM
Procedure, shortened: as §1

MKL-1 = assay: as above; conditions: MCC and control cell lines, CellTiter-Glo viability, 72 h; series mostly up to 46 µM
Procedure, shortened: as §1

MKL-2 = assay: as above; conditions: MCC and control cell lines, CellTiter-Glo viability, 72 h; series mostly up to 46 µM
Procedure, shortened: as §1

UISO = assay: as above; conditions: MCC and control cell lines, CellTiter-Glo viability, 72 h; series mostly up to 46 µM
Procedure, shortened: as §1

WaGa = assay: as above; conditions: MCC and control cell lines, CellTiter-Glo viability, 72 h; series mostly up to 46 µM
Procedure, shortened: as §1

C33A = assay: Primary qHTS to identify gynecologic anti-cancer compounds using libraries of approved drugs and bioactive compounds (AID 1345084); conditions: Gynecologic cancer cell panel viability, ATPlite luminescence, 48 h; series mostly up to 57.5 µM; also: nearly all actives have a fitted effect of over 55% in size
Procedure, shortened: (§2)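 Luminescence from the ATPlite ATP-monitoring reagent indicates viable cell number; lower signal means cytotoxicity. Cells received compound 16 h after seeding and were exposed for 48 h across five concentrations.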

CASKI = assay: as above; conditions: Gynecologic cancer cell panel viability, ATPlite luminescence, 48 h; series mostly up to 57.5 µM
Procedure, shortened: as §2

CAOV3 = assay: as above; conditions: Gynecologic cancer cell panel viability, ATPlite luminescence, 48 h; series mostly up to 57.5 µM
Procedure, shortened: as §2

NIH3T3 = assay: qHTS assay to identify novel small-molecules to repurpose for Merkel cell carcinoma treatment (AID 1296009); conditions: MCC and control cell lines, CellTiter-Glo viability, 72 h; at 44.8 µM (top of the series) unless noted; also: nearly all actives have a fitted effect of over 60% in size
Procedure, shortened: as §1
Potency is read from the fitted curve at half-maximal effect.

Structure (SMILES)	Potency (MCC-13)	Potency (MCC-26)	Potency (MKL-1)	Potency (MKL-2)	Potency (UISO)	Potency (WaGa)	Potency (C33A)	Potency (CASKI)	Potency (CAOV3)	outcome (NIH3T3)
CN(C)C(=O)Oc1cccc([N+](C)(C)C)c1	inactive	inactive	inactive	inactive	inactive	inactive	inactive	inactive	–	–
CCCN(CCC)C(=O)C(CCC(=O)O)NC(=O)c1ccccc1 (stereo unspecified)	inactive	inactive	inactive	inactive	inactive	inactive	inactive	inactive	inactive	–
CC(=O)[C@]1(O)Cc2c(O)c3c(c(O)c2[C@@H](O[C@H]2C[C@H](N)[C@H](O)[C@H](C)O2)C1)C(=O)c1ccccc1C3=O	3.76 µM (active)	1.33 µM (active)	0.119 µM (active)	0.0944 µM (active)	0.422 µM (active)	0.106 µM (active)	0.501 µM (active)	1 µM (active)	–	–
CN1C[C@H](C(=O)N[C@]2(C)O[C@@]3(O)[C@@H]4CCCN4C(=O)[C@H](Cc4ccccc4)N3C2=O)C[C@@H]2c3cccc4[nH]cc(c34)C[C@H]21	inactive	inactive	inactive	inactive	inactive	inactive	–	inactive	inactive	–
CCCN(CCC)CCc1cccc2c1CC(=O)N2	inactive	inactive	inactive	inactive	inactive	inactive	inactive	inactive	–	–
Cc1cc(C)c(/C=C2\C(=O)Nc3ccccc32)[nH]1	inactive	inactive	inactive	inactive	–	inactive	inactive	inactive	inactive	–
CN1CCN(C2=Nc3ccccc3Oc3ccc(Cl)cc32)CC1	inactive	inactive	inactive	–	inactive	inactive	inactive	inactive	inactive	–
C=CCc1ccccc1OCC(O)CNC(C)C (stereo unspecified)	inactive	inactive	inactive	inactive	inactive	inactive	inactive	inactive	–	–
CCCCNC(=O)NS(=O)(=O)c1ccc(C)cc1	inactive	inactive	inactive	inactive	inactive	inactive	inactive	inactive	–	–
C[N+](C)(C)CCOC(N)=O	inactive	inactive	inactive	inactive	inactive	inactive	inactive	inactive	–	–
Nc1ncn([C@@H]2O[C@H](CO)[C@@H](O)[C@H]2O)c(=O)n1	–	–	–	–	9.44 µM (active)	16.8 µM (active)	–	–	–	–
OCCN1CCN(CC/C=C2/c3ccccc3Sc3ccc(C(F)(F)F)cc32)CC1	–	inactive	–	–	–	–	inactive	inactive	–	–
CCc1c(C)[nH]c2c1C(=O)C(CN1CCOCC1)CC2 (stereo unspecified)	inactive	inactive	–	9.44 µM (active)	inactive	–	inactive	inactive	inactive	inactive
CCc1cccc(N(C)C(N)=Nc2cccc3ccccc23)c1	–	inactive	inactive	–	inactive	–	inactive	inactive	inactive	–
CCCCCCCC/C=C\CCCCCCCC(=O)NCc1ccc(O)c(OC)c1	inactive	inactive	inactive	–	–	–	7.94 µM (active)	inactive	inactive	–
Nc1nc(N)c2nc(-c3ccccc3)c(N)nc2n1	–	inactive	–	–	–	26.6 µM (active)	10 µM (active)	–	–	–
CCOC(=O)c1cnc2c(cnn2CC)c1NN=C(C)C	inactive	inactive	inactive	–	inactive	inactive	inactive	inactive	inactive	–
COc1cc(C(=O)OCCCN2CCCN(CCCOC(=O)c3cc(OC)c(OC)c(OC)c3)CC2)cc(OC)c1OC	inactive	inactive	inactive	–	inactive	–	inactive	–	–	–
COc1ccc([C@@H]2Sc3ccccc3N(CCN(C)C)C(=O)[C@@H]2OC(C)=O)cc1	–	–	–	–	–	–	inactive	inactive	–	–
CO[C@@]1(NC(=O)CSCC#N)C(=O)N2C(C(=O)O)=C(CSc3nnnn3C)CS[C@@H]21	inactive	inactive	inactive	–	inactive	–	inactive	inactive	inactive	–
CCN(CC)CCCN(c1ccccc1)C1Cc2ccccc2C1	inactive	inactive	inactive	–	inactive	–	–	inactive	–	–
COC(=O)C1=C(C)NC(C)=C(C(=O)OC(C)(C)CN(C)CCC(c2ccccc2)c2ccccc2)C1c1cccc([N+](=O)[O-])c1 (stereo unspecified)	–	inactive	23.7 µM (active)	–	–	–	inactive	inactive	inactive	–
c1cc(CN2CCCCC2)cc(OCCCNc2nc3ccccc3s2)c1	–	inactive	inactive	–	–	–	inactive	inactive	inactive	–
CCCC(C(=O)OCCN(CC)CC)(c1ccccc1)c1ccccc1	–	inactive	–	–	26.6 µM (active)	–	–	inactive	–	–
O=C1NCN(c2ccccc2)C12CCN(CCCC(c1ccc(F)cc1)c1ccc(F)cc1)CC2	–	–	–	23.7 µM (active)	–	–	–	–	31.6 µM (active)	–
